Screening data as filed in PubChem BioAssay.
HT1080NT lethal: qHTS for induction of synthetic lethality in tumor cells producing 2HG: qHTS for the HT-1080-NT fibrosarcoma cell line; Potency, µM (top dose mostly 46.1 µM), without a hit: top-dose activity, negative = less viability, actives largely listed as cytotoxic; 360,000 tested, 1.6% active; HT-1080-NT fibrosarcoma viability, CellTiter-Glo ATP luminescence, 48 h;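 further: NT is the 2HG producing partner of a matched IDH1 knockdown line; potency means the concentration at half of the fitted maximal effect; 0% = DMSO-treated cells and -100% = media-only wells without cells; nearly all actives have a fitted effect of over 55% in size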
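Luminescent CellTiter-Glo readout after 48 hours of compound exposure at 37 degrees C defined viability of HT-1080-NT cells. Activity was normalized to DMSO wells and cell-free media wells; concentration-response curves were fitted and assigned curve classes.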
DT40 TDP1 no CPT: qHTS for Inhibitors of human tyrosyl-DNA phosphodiesterase 1 (TDP1): qHTS in cells in absence of CPT | DT40 Tdp1-/- hTDP1 cells, no CPT, ATP luminescence, 48 h | 420,000 tested, 15% active | AID 686978, 2013 | Potency, µM (series often up to 46.2 µM), for the others: top-dose activity change, negative = growth inhibition, actives largely listed as inhibitors; further: potency means the concentration at half of the fitted maximal effect; nearly all actives have a fitted effect of over 55% in size
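A cellular qHTS used chicken DT40 cells lacking endogenous Tdp1 but carrying stably transfected human TDP1. Compounds were applied without camptothecin, and cell growth kinetics were judged by ATP-dependent luminescence after ≥48 hr.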
IL1B secr inh: qHTS for Inhibitors of Inflammasome Signaling: IL-1-beta AlphaLISA Primary Screen; THP-1 LPS/ATP IL-1B secretion, AlphaLISA, 16 h; active compounds read low; activity change, % at 57.5 µM; 360,000 tested, 4.7% active; in the data active means activity change below about -50%; inconclusive means mostly about -30% to -49%
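Secreted IL-1B measured by AlphaLISA bead assay after 16 h compound exposure of THP-1 cells; compounds (final up to 57.5 uM) added 1 h before LPS (250 ng/mL) and ATP (1.25 mM) stimulation; lower signal means less secretion.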
HT1080 IDH1KD tx: qHTS for induction of synthetic lethality in tumor cells producing 2HG: qHTS for the HT-1080-IDH1KD cell line; HT-1080 IDH1 knockdown viability, ATP luminescence, 48 h; 360,000 tested, 2% active; Potency, µM (doses to about 46.1 µM), without a hit: at the top dose activity, negative = toxicity, usual class: cytotoxic; AID 686971, 2013;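 further: potency means the concentration at half of the fitted maximal effect; 0% = DMSO wells and -100% = cell-free medium wells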
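CellTiter-Glo luminescence after 48 h compound exposure at 37 degrees C of IDH1-knockdown HT-1080 cells in 5% FBS RPMI. %Activity scaled between DMSO wells and cell-free media wells, with curves fitted and assigned curve classes.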
ELG1 repair inh: qHTS screen for small molecules that inhibit ELG1-dependent DNA repair in human embryonic kidney (HEK293T) cells expressing luciferase-tagged ELG1 | HEK293T ELG1-luciferase reporter, luminescence, 16 h; DNA damage induced by 5-fluorouridine | 330,000 tested, 2.3% active | Potency, µM (titrated, usually from 46.1 µM), without a hit: at the highest dose activity change, negative = inhibition, hits mostly inhibitors; further: potency means the concentration at half of the fitted maximal effect; nearly all actives have a fitted effect of over 55% in size
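Step one: seed 2,000 cells per well. Step two: pin-transfer compound or DMSO alongside 5-fluorouridine. Step three: incubate 16 hr, 37 °C, 5% CO2. Step four: add ONE-Glo, wait 30 min, read luminescence.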
DT40 TDP1 CPT: qHTS for Inhibitors of human tyrosyl-DNA phosphodiesterase 1 (TDP1): qHTS in cells in presence of CPT | AID 686979, 2013 | 420,000 tested, 12% active | chicken DT40 Tdp1-/-;hTDP1 cells + 20 nM CPT, ATP luminescence, 48 h | Potency, µM (series often up to 46.2 µM), inactives show top-dose activity change, negative = growth inhibition, most hits filed as inhibitors; further: potency means the concentration at half of the fitted maximal effect; nearly all actives have a fitted effect of over 55% in size
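Cell growth measured by CellTiter-Glo luminescence after a minimum 48 h, 37 C compound exposure with 20 nM CPT in Tdp1-knockout DT40 cells stably expressing hTDP1, seeded 400/well; qHTS titration format.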
Active calls of the source: *; ? = inconclusive; · = no result shown. Hits are enriched below; roughly 19% of the tested compounds scored in any of these assays. Unless noted, the call rests on the fitted dose curve; in most records, active means well fitted curve in the direction sought with a large enough effect; inconclusive means small, poorly fitted or top-dose-only effect, or another doubt; inactive means no such curve, though single readings can be large; an effect the other way counts as inactive or inconclusive. Unless noted, on the % scale 0 is the no-effect control and ±100 the full control effect.

SMILES	HT1080NT lethal	DT40 TDP1 no CPT	IL1B secr inh	HT1080 IDH1KD tx	ELG1 repair inh	DT40 TDP1 CPT
Cc1ccc(SCC(=O)Nc2ccc(-c3nc4ccccc4[nH]3)cc2)cc1	-11%	?	18	-3%	9%	?
Cc1ccc(CNC(=O)c2cn(C)c(=O)c3c2c2ccccc2n3C)o1	9%	?	9	-6%	-8%	?
Fc1ccccc1COc1ccc2ccccc2c1CNc1nn[nH]n1	13µM*	-18%	27	16µM*	?	-5%
CCc1ccccc1N1CC(c2nc3ccccc3n2CCCOc2ccc(Cl)cc2)CC1=O (stereo unspecified)	·	-14%	·	·	·	-11%
CC(C)(C)NC(=O)COc1ccc(CNc2ncn[nH]2)cc1	25%	-21%	-2	?	-3%	5%
O=C(Nc1ccc(Oc2ccccc2)cc1)C1CCN(c2c3c(nc4ncnn24)CCC3)CC1	-26%	18µM*	-91*	-9%	16µM*	15µM*
O=S(=O)(c1ccc2ccccc2c1)N1CCCCCC1	-7%	-21%	-2	1%	?	4%
CC(C)(C)[C@H]1COC(=O)CC/C=C\C[C@@H](CC(=O)N(CCO)Cc2ccccc2)C(=O)N1	25%	5%	-9	6%	?	-11%
CCN(CC)c1ncnc2c1ncn2[C@@H]1O[C@@H](COP(=O)(O)OP(=O)(O)C(Br)(Br)P(=O)(O)O)[C@H](O)[C@H]1O	·	-6%	·	·	·	-23%
CCOC(=O)C1(Cc2ccccc2)CCN(CC2CC=CCC2)CC1 (stereo unspecified)	-13%	?	28	-9%	-3%	-14%
c1ccc(CNCCC(Cc2ccccc2)c2ccco2)cc1 (stereo unspecified)	16µM*	16µM*	-80*	16µM*	-5%	?
Cc1cccc(-c2c(NC(=O)c3ccco3)oc3c(C)cccc3c2=O)c1	12%	26µM*	-9	23%	-18%	?
O=c1[nH]cnc(O)c1C(c1cccc([N+](=O)[O-])c1)c1c(O)nc[nH]c1=O	-23%	-11%	1	-2%	-2%	-1%
COc1cccc(CC(=O)OCC(=O)c2cc(OC)c(OC)c(OC)c2)c1	0%	7%	8	0%	0%	-2%
CCOc1ccc(Oc2ccc(S(=O)(=O)N3CCOCC3)cc2N)cc1	-17%	?	-3	-10%	9.2µM*	?
CC(C)CNC(=O)[C@H]1N2C(=O)c3ccccc3C2SC1(C)C (stereo partly specified)	-2%	11%	11	3%	-4%	7%
CCOc1ccc(C(=O)Nc2cccc(-c3cc4ccccc4oc3=O)c2)cc1[N+](=O)[O-]	3%	23µM*	1	-6%	?	23µM*
CCn1c(NC(=O)c2cccc(Cn3cc(Cl)cn3)c2)nc2ccccc21	-23%	15µM*	36	-18%	?	15µM*
Cc1nc2c(-c3ccccc3)c[nH]n2c(=O)c1Cc1ccccc1	7%	23µM*	-3	-4%	?	23µM*
COc1ccc(N=Cc2c(O)c3ccccc3n2C(C)=O)cc1	7%	21µM*	0	-15%	?	?
CCC(C)NC(=O)CSc1nc2c(sc3ccccc32)c(=O)n1CCc1ccccc1 (stereo unspecified)	·	-28%	·	·	·	-22%
